Results on 55 molecules are retold here after PubChem BioAssay AID1986 (Sanford-Burnham Center for Chemical Genomics, 2009).

What is called inhibition is the change of the read-out against control, counted positive when it falls.

The nature of the assay: cell-free HIV fusion peptide-binding blockers – biochemical, uHTS, fluorescence dequenching, primary screen (AID 1986). To be noted: 30 min, stronger effect = higher value.
Setting [1] is: measured here: repeat confirmation average inhibition, at 18.6 µM.

In all, about 290,000 compounds went through this assay and about 890 (0.31%) were called active. No stated cut-off is given here; in the data, active means inhibition mostly above about 52% (no sharp cut-off); inactive means mostly below about 76%. For the sample, actives were picked, then their nearest neighbours and some compounds at random.

As to `COc1ccc([N+](=O)[O-])cc1NC(=O)COC(C)=O`, for the setting “at 20 µM”, the inhibition was -1.8% (inactive).

On to `O=C(NNC(=O)c1ccc([N+](=O)[O-])cc1)c1ccc(Br)cc1`, for which the inhibition (at 20 µM) is 2% (inactive).

Turning to `COC(=O)c1nn(-c2ccccc2)c(Sc2ccc(OC)cc2)c1/C=N/O`, the inhibition (at 20 µM) is 2.7% (inactive).

`O=C(NCCN1C(=O)S/C(=C\c2ccc(OC(F)F)cc2)C1=O)[C@@H]1CCCN1C(=O)c1cccs1`: the inhibition (at 20 µM) was 0.1% (inactive).

Consider `O=C(O)CC(C(=O)O)N1C(=O)/C(=C/c2ccc(-c3nc4ccccc4s3)o2)SC1=S` (centres undefined), for which the inhibition was 99% (active) (at 20 µM) and 66.9% under setting [1].

With `COc1cc(C2CC(=O)N(CC(=O)NCC3CCCO3)c3ccccc3S2)cc(OC)c1OC` (centres undefined), the inhibition (at 20 µM) is 0.6% (inactive).

With `CCOc1ccc(-n2c(C)cc(/C=C3/C(=N)N4C(=NC3=O)SN=C4S(C)(=O)=O)c2C)cc1`, under “at 20 µM”, the inhibition is 66.6% (active).

As to `CCc1c(-c2ccccc2)nc2sc3c(c2c1N)CCCC3`, for the setting “at 20 µM”, the inhibition was 0.7% (inactive).

With `COc1cccc(/C=C(\CC(=O)O)c2nc3ccccc3s2)c1`, the inhibition (at 20 µM) is 3.6% (inactive).

With `Cc1ccc2c(c1)S/C(=C/c1ccc[n+](C)c1)N2CCO`, the inhibition (at 20 µM) is -0.9% (inactive).

With `COc1ccc(CN2CSC(=S)N(Cc3ccc(OC)cc3)C2)cc1`, the inhibition (at 20 µM) was -1.4% (inactive).

With `CC(C)N1CCc2c(sc(NC(=S)NC(=O)c3ccccc3)c2C#N)C1`, where the note is “at 20 µM”, the inhibition was 81% (active).

In the case of `Cc1ccc(N=C2NC(=O)/C(=C/c3cccn3C)S2)cc1C`, the inhibition (at 20 µM) is 2.1% (inactive).

For the molecule `Cc1ccc(NC(=O)c2cc([N+](=O)[O-])ccc2NCc2cccnc2)cc1`, for the setting “at 20 µM”, the inhibition is -0.6% (inactive).

As to `N#Cc1c(NC(=S)NC(=O)c2ccccc2)sc2c1CCCC2`, the inhibition (at 20 µM) is 0.9% (inactive).

For the molecule `COc1cc(C(=O)NC(C)CCc2ccccc2)cc(OC)c1OC` (centres undefined), the inhibition (at 20 µM) was -1.1% (inactive).

As for `Cc1cc(O)c(CN(C)C)c2c1C(=O)/C(=C/c1ccco1)O2`, the inhibition (at 20 µM) is 29.7% (inactive).

`Cc1[nH]c2ccccc2c1C(=O)C(=O)NCCc1c[nH]c2ccccc12`: where the note is “at 20 µM”, the inhibition was 0.7% (inactive).

As to `N#C/C(=C\c1ccccc1OCc1ccc(C(=O)O)cc1)c1ccccc1`, the inhibition (at 20 µM) is 19.1% (inactive).

With `Cc1cccn2c(=O)c(/C=C3\SC(=S)NC3=O)c(NCCCN3CCOCC3)nc12`, the inhibition by setting is: (at 20 µM) 75.8% (inactive); under setting [1], 7.4%.

Turning to `CCOc1cc(/C=N/NC(=O)Cc2ccc(C(F)(F)F)cc2[N+](=O)[O-])c(Br)cc1OC`, the inhibition (at 20 µM) was 0.7% (inactive).

As to `O=C(CN1C(=O)/C(=C\c2cccs2)SC1=S)Nc1cccc(C(=O)O)c1`, the inhibition (at 20 µM) is 32.4% (inactive).

Take `CCn1cc(C(=O)NCCc2ccccc2C)c(=O)c2ccc(C)nc21`: under “at 20 µM”, the inhibition was -1.3% (inactive).

Consider `O=C1CCC/C(=N/NC(=O)c2sc3ccccc3c2Cl)C1`, for which the inhibition (at 20 µM) was 81.5% (inactive) and the inhibition under setting [1] was determined as 39.7%.

`O=C(/C=C/c1ccccc1)Nc1cccnc1Cl`: the inhibition (at 20 µM) was -1.1% (inactive).

On to `CCOc1cc(/C=C2\C(=O)ON=C2c2ccccc2)ccc1OC`, for which the inhibition (at 20 µM) was 0.3% (inactive).

For `O=C(OCCN1C(=O)c2cccc3c(N4CCOCC4)ccc(c23)C1=O)c1ccc(Cl)cc1`, under “at 20 µM”, the inhibition was 149% (inactive).

`CCN(CC)c1ccc(/C=C2\SC(=O)N(C(C)C)C2=O)o1`: where the note is “at 20 µM”, the inhibition is 56.4% (active).

For the molecule `O=C(N=c1ccn(-c2nc3ccccc3nc2NS(=O)(=O)c2ccccc2)cc1)c1ccccc1Cl`, for the setting “at 20 µM”, the inhibition is 24.6% (inactive).

Regarding `Cc1c(Br)c(O)c(Br)c(O)c1/C=N/n1c(-c2ccccc2)n[nH]c1=S`, the inhibition (at 20 µM) was 62.9% (inactive) and the inhibition under setting [1] was determined as 47.6%.

On to `Cc1ccn2c(Nc3ccc4c(c3)OCO4)c(-c3ccccn3)nc2c1`, for which the inhibition (at 20 µM) was 114% (active).

For the molecule `CCOC(=O)C1CCN(C(=O)COc2ccc(S(=O)(=O)NC(C)C)cc2Cl)CC1`, the inhibition (at 20 µM) was -0.9% (inactive).

With `CCOc1ccc(/C=C2/SC(=S)N(C(C(=O)O)c3ccccc3)C2=O)cc1OCC` (centres undefined), for the setting “at 20 µM”, the inhibition was 56.2% (active).

Regarding `COc1cc(/C=N/N=C2/NC(=O)C(CC(=O)O)S2)ccc1OCc1cccc(Cl)c1` (centres undefined), for the setting “at 20 µM”, the inhibition was 47.1% (inactive).

For the molecule `CC(C)C(C(=O)O)N1C(=O)/C(=C/C=C/c2ccco2)SC1=S` (centres undefined), the inhibition runs as follows: (at 20 µM) 76.1% (inactive); under setting [1], 36.6%.

`COc1cc2c(cc1O)CC[n+]1cc3c(OC)c(OC)ccc3cc1-2`: the inhibition (at 20 µM) is 0.6% (inactive).

Turning to `O=C(O)C(c1ccccc1)N1C(=O)/C(=C/c2cccs2)SC1=S` (centres undefined), the inhibition (at 20 µM) was 14.3% (inactive).

Consider `N#CC1CC(c2ccccc2)=NN1c1ccccc1[N+](=O)[O-]` (centres undefined), for which, under “at 20 µM”, the inhibition is -3.1% (inactive).

Consider `COc1cc(/C=C2/C(=O)NN(c3ccccc3)C2=O)cc(Br)c1O`, for which, for the setting “at 20 µM”, the inhibition is 34.5% (inactive).

With `COc1ccc(C2/C(=C(/O)c3ccc(F)cc3)C(=O)C(=O)N2c2ccccn2)cc1OC` (centres undefined), the inhibition (at 20 µM) is 0.2% (inactive).

Regarding `Cc1cc(C)c2nc(-c3ccccn3)cc(C(=O)Nc3ccc(S(=O)(=O)Nc4cc(C)on4)cc3)c2c1`, the inhibition is, setting by setting: (at 20 µM) 59% (inactive); under setting [1], 21.6%.

For the molecule `Cc1ccc(N=Nc2c(O)[nH]c3ccc(F)cc23)cc1`, for the setting “at 20 µM”, the inhibition is 111% (active).

Consider `CN(C)c1ccc(N=Cc2nc(-c3ccccc3)oc2O)cc1`, for which the inhibition (at 20 µM) was 84.5% (active) and the inhibition under setting [1] came out at 132%.

As to `COc1ccc(O)c(/C=c2/sc3nc4cc(C)c(C)cc4n3c2=O)c1`, the inhibition (at 20 µM) was -3.1% (inactive).

Regarding `CCOc1ccc(-c2nn(-c3ccccc3)cc2/C=C2\SC(=S)N(Cc3ccco3)C2=O)cc1`, for the setting “at 20 µM”, the inhibition is 17.3% (inactive).

`Oc1cccc2ccc(/C=C/c3ccccc3Br)nc12`: the inhibition (at 20 µM) was 0.6% (inactive).

On to `COc1cc(/C=C2/C(=O)NN(c3cccc(Cl)c3)C2=O)cc(OC)c1O`, for which the inhibition (at 20 µM) was 104% (active) and the inhibition under setting [1] was found to be 80.5%.

`Cc1cc(C)c[n+](-c2nc3ccccc3nc2[N-]S(=O)(=O)c2ccc(Br)s2)c1`: where the note is “at 20 µM”, the inhibition is 26.7% (inactive).

Consider `O=C(c1cc(S(=O)(=O)N2CCCCC2)ccc1Cl)N1CCOCC1`, for which the inhibition (at 20 µM) was 0.1% (inactive).

Turning to `Cc1ccccc1NC(=O)CN1C(=O)S/C(=C\c2ccc(-c3cccc(C(=O)O)c3C)o2)C1=O`, the inhibition (at 20 µM) was 32% (inactive).

Regarding `Cc1cc(C)nc(SCc2nc(N)nc(-c3ccccc3O)n2)n1`, the inhibition (at 20 µM) was -1.6% (inactive).

Take `Cc1ccc(Cn2c(/C=C/c3ccco3)nc3ccccc32)cc1`: where the note is “at 20 µM”, the inhibition was 28.5% (inactive).

On to `Cc1ccccc1NC(=O)c1c(C)[nH]c(=S)c(C#N)c1-c1ccco1`, for which the inhibition (at 20 µM) was 66.5% (active).

As to `O=C(Nc1cccc(-c2cn3ccccc3n2)c1)c1cnccn1`, under “at 20 µM”, the inhibition is -0.3% (inactive).

With `O=C(O)c1cc(-c2ccco2)nn1-c1ccc(Cl)cc1`, the inhibition by setting is: (at 20 µM) 72.4% (inactive); under setting [1], 4.8%.
